Measured values taken from PubChem BioAssay (NCI).
Several values for one entry are separate records, joined by “and”; a condition that tells them apart may be missing. Equal entries are not always repeated. About 83,000 compounds went through this panel and 20% of them were active in at least one assay; those are over-represented in the sample as a whole.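 A percent growth of 40 corresponds to 60% growth inhibition; 0 means no net growth; -100 means all cells died. Active threshold: below 10.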 Some structures have more than one record in an assay (separate samples or runs), and their calls can disagree. Activity calls are given as the source filed them.

Tests used:
Test in all cases: NCI-60 one-dose screen, 48 h (100 = growth as untreated, 0 = no growth, -100 = all killed)
[1] = system: SR leukemia; conditions: 10 µM unless noted
[2] = system: RPMI-8226 leukemia
[3] = system: OVCAR-5 ovarian
[4] = system: OVCAR-4 ovarian
[5] = system: OVCAR-3 ovarian
[6] = system: HS 578T breast
[7] = system: NCI/ADR-RES ovarian; conditions: 10 µM unless noted
[8] = system: T-47D breast
[9] = system: BT-549 breast
[10] = system: MDA-MB-435 melanoma
[11] = system: SW-620 colon
[12] = system: MCF7 breast; conditions: 10 µM unless noted
[13] = system: HCT-116 colon; conditions: 10 µM unless noted
[14] = system: KM12 colon
[15] = system: OVCAR-8 ovarian
[16] = system: SK-OV-3 ovarian
[17] = system: IGROV1 ovarian; conditions: 10 µM unless noted
[18] = system: HCC-2998 colon

Measured: growth

COC(=O)/C=C/c1cc(O)c2c(c1)C(C(=O)OC)C(c1ccc(O)c(O)c1)O2 (stereo unspecified)
active: [5]; 10 µM unless noted -1.91% and 9.26% | [9]; 10 µM unless noted -2.3% and -1.89% | [10]; 10 µM unless noted -37.6% and -26% | [13] 8.03% and 7.89%
5.46% (active) and 10.8% (inactive): [1]
inactive: [2]; 10 µM unless noted 36% and 34.4% | [3]; 10 µM unless noted 69.3% and 54.7% | [4]; 10 µM unless noted 52.9% and 43.8% | [6]; 10 µM unless noted 33.2% and 44.9% | [7] 18.3% and 15.8% | [8]; 10 µM unless noted 84.7% and 84.1% | [11]; 10 µM unless noted 19.4% and 29.6% | [12] 15.1% and 13.7% | [14]; 10 µM unless noted 11.9% and 11.7%

CCOC(=O)c1sc(N)nc1-c1ccccc1
inactive: [2]; 10 µM unless noted 99.1% | [15]; 10 µM unless noted 108% | [3]; 10 µM unless noted 90.9% | [4]; 10 µM unless noted 106% | [16]; 10 µM unless noted 93.7% | [17] 101% | [5]; 10 µM unless noted 108% | [6]; 10 µM unless noted 106% | [7] 104% | [8]; 10 µM unless noted 94.4% | [9]; 10 µM unless noted 99.9% | [10]; 10 µM unless noted 103% | [11]; 10 µM unless noted 109% | [12] 100% | [13] 96.7% | [18]; 10 µM unless noted 102% | [14]; 10 µM unless noted 106%

COc1ccccc1NC(=O)OCC#CCOC(=O)Nc1ccccc1OC
inactive: [2]; 10 µM unless noted 90.2% and 72.3% | [15]; 10 µM unless noted 106% and 97.6% | [3]; 10 µM unless noted 98.9% and 98.3% | [4]; 10 µM unless noted 99.2% and 94% | [16]; 10 µM unless noted 104% and 94.8% | [17] 108% and 83.5% | [5]; 10 µM unless noted 127% and 86.4% | [6]; 10 µM unless noted 99.7% and 76.3% | [7] 98.7% and 92.7% | [8]; 10 µM unless noted 96.7% and 89.2% | [9]; 10 µM unless noted 91% | [10]; 10 µM unless noted 95.2% and 75.5% | [11]; 10 µM unless noted 102% and 90.2% | [12] 107% and 91.8% | [13] 99.9% and 87.4% | [18]; 10 µM unless noted 103% and 104% | [14]; 10 µM unless noted 108% and 91.2%

CCC(=O)C(CC)c1cccc(OC)c1 (stereo unspecified)
inactive: [1] 96.7% | [2]; 10 µM unless noted 101% | [3]; 10 µM unless noted 115% | [4]; 10 µM unless noted 105% | [16]; 10 µM unless noted 121% | [17] 107% | [5]; 10 µM unless noted 117% | [6]; 10 µM unless noted 106% | [7] 101% | [9]; 10 µM unless noted 105% | [10]; 10 µM unless noted 101% | [11]; 10 µM unless noted 105% | [12] 104% | [13] 104% | [18]; 10 µM unless noted 112%

O=C(Oc1cccc(OC(=O)c2ccccc2)c1)c1ccccc1
inactive: [1] 94.4% | [2]; 10 µM unless noted 69.9% and 104% | [4]; 10 µM unless noted 97.3% and 92.1% | [16]; 10 µM unless noted 126% and 97.4% | [17] 109% | [5]; 10 µM unless noted 76.3% and 101% | [6]; 10 µM unless noted 78.4% and 102% | [8]; 10 µM unless noted 102% | [9]; 10 µM unless noted 112% and 90.8% | [10]; 10 µM unless noted 113% and 99.8% | [11]; 10 µM unless noted 85.8% and 103% | [13] 89.2% and 93.9% | [18]; 10 µM unless noted 96.3% and 102% | [14]; 10 µM unless noted 87.9%

Nc1ccc2[nH]c(-c3ccccc3)cc(=O)c2c1
inactive: [2]; 10 µM unless noted 86.1% | [15]; 10 µM unless noted 97.4% | [3]; 10 µM unless noted 94.8% | [4]; 10 µM unless noted 111% | [16]; 10 µM unless noted 98.1% | [17] 95.5% | [5]; 10 µM unless noted 64.3% | [6]; 10 µM unless noted 107% | [7] 70.5% | [8]; 10 µM unless noted 78% | [9]; 10 µM unless noted 81.2% | [11]; 10 µM unless noted 57.6% | [12] 51.7% | [13] 81% | [18]; 10 µM unless noted 78.3% | [14]; 10 µM unless noted 45.2%
active: [10]; 10 µM unless noted -21.2%

NC(=O)C1CC2C=CC1C2 (stereo unspecified)
inactive: [2]; 10 µM unless noted 144% and 87.5% | [15]; 10 µM unless noted 97% and 95.1% | [3]; 10 µM unless noted 89.8% and 95.3% | [4]; 10 µM unless noted 107% and 120% | [16]; 10 µM unless noted 111% and 121% | [17] 70.1% and 87.3% | [5]; 10 µM unless noted 93.2% and 106% | [6]; 10 µM unless noted 110% and 94.3% | [7] 108% and 102% | [8]; 10 µM unless noted 101% and 100% | [9]; 10 µM unless noted 93% and 112% | [10]; 10 µM unless noted 106% and 100% | [11]; 10 µM unless noted 96.2% and 97.5% | [12] 100% and 102% | [13] 92.5% and 91.5% | [18]; 10 µM unless noted 76.5% and 110% | [14]; 10 µM unless noted 112% and 105%

O=C(N/N=C/c1cccc2ccccc12)C1CC1
inactive: [1] 93.6% | [2]; 10 µM unless noted 85.6% and 97.8% | [3]; 10 µM unless noted 122% and 100% | [4]; 10 µM unless noted 101% | [17] 118% and 107% | [5]; 10 µM unless noted 113% and 112% | [6]; 10 µM unless noted 109% and 98.6% | [7] 115% and 97.8% | [8]; 10 µM unless noted 98.9% and 109% | [9]; 10 µM unless noted 101% | [10]; 10 µM unless noted 117% and 97.8% | [11]; 10 µM unless noted 110% and 102% | [12] 80.3% and 87.5% | [13] 106% and 102% | [14]; 10 µM unless noted 108% and 104%

c1ccc2c(CC3=NCCN3)cccc2c1
inactive: [2]; 10 µM unless noted 104% and 97.2% | [15]; 10 µM unless noted 98% and 101% | [3]; 10 µM unless noted 97.7% and 108% | [4]; 10 µM unless noted 108% and 110% | [16]; 10 µM unless noted 105% and 107% | [17] 108% and 116% | [5]; 10 µM unless noted 117% and 116% | [6]; 10 µM unless noted 107% and 99.6% | [7] 101% and 105% | [8]; 10 µM unless noted 106% and 111% | [9]; 10 µM unless noted 101% and 96.9% | [10]; 10 µM unless noted 101% and 106% | [11]; 10 µM unless noted 107% and 110% | [12] 99.4% and 102% | [13] 94.7% and 104% | [18]; 10 µM unless noted 97.5% and 103% | [14]; 10 µM unless noted 109% and 111%

O=C(O)c1sccc1O
active: [10]; 100 µM 0.533% | [14]; 100 µM 2.5%
inactive: [2]; 10 µM 71.4% | [2]; 100 µM 16% | [15]; 10 µM 82.4% | [15]; 100 µM 37.8% | [3]; 10 µM 102% | [3]; 100 µM 38% | [4]; 10 µM 76.5% | [4]; 100 µM 29.9% | [16]; 10 µM 84.5% | [16]; 100 µM 80.9% | [5]; 10 µM 75.1% | [5]; 100 µM 11.1% | [6]; 10 µM 65.6% | [6]; 100 µM 19.5% | [8]; 10 µM 53.9% | [8]; 100 µM 18.2% | [9]; 10 µM 69.5% | [9]; 100 µM 11.6% | [10]; 10 µM 77.8% | [11]; 10 µM 93.3% | [11]; 100 µM 24% | [12] 15.4% [100 µM] | [13] 15.5% [100 µM] | [18]; 10 µM 109% | [18]; 100 µM 38.5% | [14]; 10 µM 78.3%

CCN(CC)CCC(CNc1c2ccc([N+](=O)[O-])cc2nc2cc(OC)c(OC)cc12)c1ccccc1 (stereo unspecified)
inactive: [6]; 10 µM unless noted 44.4%
27.3% (inactive) and -64.1% (active): [16]; 10 µM unless noted
active: [1] -14.8% | [2]; 10 µM unless noted -5.85% and -73% | [3]; 10 µM unless noted -13.3% and -83.9% | [4]; 10 µM unless noted -53.2% and -94.6% | [17] -49.8% and -64% | [5]; 10 µM unless noted -38% and -100% | [9]; 10 µM unless noted -33.9% and -92.7% | [10]; 10 µM unless noted -92.2% and -97.3% | [11]; 10 µM unless noted 6.7% | [12] -50.2% and -97.5% | [13] -69% and -89.1% | [14]; 10 µM unless noted -63.5% and -100%
30.5% (inactive) and -58.4% (active): [7]
